Inconclusive results are not listed. Active and inactive are the calls of the source. The calls were made as follows, unless noted: active = hit-call score of the fitted dose curve at least 0.9, where 1 is the maximum; inactive = score below 0.9.

The source of these data is PubChem BioAssay (EPA / NIEHS).

Assay [1] deals with Paired box protein Pax-6 (Homo sapiens) (UniProt P26367). The assay can be described thus: ATG_Pax6_CIS: Attagene CIS-FACTORIAL HepG2 Assay for human Paired Box 6 (PAX6) (AID 2282956). The conditions noted are these: HepG2 CIS-FACTORIAL PAX6 reporter transcription, RNA readout; actives raise or lower the signal. The method, boiled down: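 Multiplexed cis-reporter HepG2 system; 24 h treatment; reporter mRNA read by RT-PCR/CE fluorescence; bidirectional fit vs DMSO.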
Paired box protein Pax-6 (Homo sapiens), sequence (P26367 whole entry, looked up): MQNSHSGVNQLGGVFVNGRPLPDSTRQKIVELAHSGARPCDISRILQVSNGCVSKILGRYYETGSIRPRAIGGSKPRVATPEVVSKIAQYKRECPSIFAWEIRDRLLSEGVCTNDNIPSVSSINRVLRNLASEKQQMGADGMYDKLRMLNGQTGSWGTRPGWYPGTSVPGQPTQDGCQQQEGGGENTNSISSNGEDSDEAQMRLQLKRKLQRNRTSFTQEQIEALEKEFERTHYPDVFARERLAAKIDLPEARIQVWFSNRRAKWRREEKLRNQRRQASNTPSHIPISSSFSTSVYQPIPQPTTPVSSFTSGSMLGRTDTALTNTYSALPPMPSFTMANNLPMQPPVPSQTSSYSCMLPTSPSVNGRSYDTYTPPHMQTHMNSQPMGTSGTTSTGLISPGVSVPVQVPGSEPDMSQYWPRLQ

The nature of assay [2]: ATG_PXRE_CIS: Attagene CIS-FACTORIAL HepG2 Assay for human Pregnane X Receptor Element (PXRE) (AID 2282957). The conditions noted are these: HepG2 Attagene CIS-FACTORIAL PXRE reporter, mRNA; actives raise or lower the signal. The method, boiled down: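 HepG2 cells transiently transfected with cis-regulated multiple reporter transcription units; endogenous factor activity measured as reporter mRNA 24 h after dosing. RT-PCR, fluorescent primer extension, HpaI digestion, capillary electrophoresis; bidirectional fit versus DMSO baseline.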

Assay [3] can be described thus: ATG_PPRE_CIS: Attagene CIS-FACTORIAL HepG2 Assay for human Peroxisome Proliferator-activated Response Element (PPRE) (AID 2282958). The conditions noted are these: HepG2 PPRE cis-element reporter, Attagene transcription factor profiling; actives raise or lower the signal. The method, boiled down:
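In this cell-based multiplex, a PPRE cis element drives a reporter sequence in transiently transfected HepG2 cells. Following 24 h treatment, labeled cDNA amplicons are sized and quantified by capillary electrophoresis, with DMSO defining baseline.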

The nature of assay [4]: ATG_RORE_CIS: Attagene CIS-FACTORIAL HepG2 Assay for human RAR-related Orphan Receptor Element (RORE) (AID 2282959). The following applies: HepG2 Attagene cis-factorial RORE reporter, mRNA; actives raise or lower the signal. The method, boiled down:
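Endogenous factor activity at a cis response element is read as reporter transcript levels in HepG2 cells, 24 h post-dose. Transcripts are quantified by RT-PCR with capillary electrophoresis, and data fitted in both directions against DMSO.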

Assay [5] is described as follows: ATG_Sox_CIS: Attagene CIS-FACTORIAL HepG2 Assay for human SRY-box transcription factor (SOX) (AID 2282960). The conditions noted are these: HepG2 Attagene cis-factorial SOX reporter, mRNA; actives raise or lower the signal. The method, boiled down:
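Measures mRNA induction of a SOX1-associated reporter in HepG2 after 24 h dosing. Fluorescently labelled RT-PCR fragments are separated by capillary electrophoresis, and gain or loss relative to DMSO control is fitted.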

Assay [6] concerns the target Transcription factor Sp1 (Homo sapiens) (UniProt P08047). The assay can be described thus: ATG_Sp1_CIS: Attagene CIS-FACTORIAL HepG2 Assay for human Specificity Protein 1 (Sp1) (AID 2282961). The following applies: HepG2 Sp1 cis-reporter transcription, actives raise or lower the signal. The method, boiled down: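 Cells: HepG2, transiently transfected with cis-regulated multiplexed reporters. Exposure: 24 h. Detection: reporter transcripts amplified, fluorescently labeled, restriction-digested and sized by capillary electrophoresis. Analysis: bidirectional fit relative to DMSO.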

Assay [7] in a line: ATG_SREBP_CIS: Attagene CIS-FACTORIAL HepG2 Assay for human Sterol Regulatory Element Binding (SREBP) (AID 2282962). The conditions noted are these: HepG2 Attagene cis-factorial SREBP reporter, mRNA; actives raise or lower the signal. The method, boiled down:
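mRNA induction of transfected cis-promoter reporters in HepG2 cells, 24 h post-dose. Detection: RT-PCR with 6-FAM-labelled products, HpaI digest, capillary electrophoresis. DMSO served as negative control and baseline.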

The target in assay [8] is Signal transducer and activator of transcription 3 (Homo sapiens) (UniProt P40763). In words: ATG_STAT3_CIS: Attagene CIS-FACTORIAL HepG2 Assay for human Signal Transducer and Activator of Transcription 3 (STAT3) (AID 2282963). The conditions noted are these: HepG2, Attagene cis-factorial STAT3 reporter transcription; actives raise or lower the signal. The method, boiled down:
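Endogenous STAT3-responsive cis-element activity was read in transiently transfected HepG2 cells after 24 h treatment. Reporter transcripts were quantified via RT-PCR and capillary electrophoresis, with DMSO as negative control and bidirectional curve fitting.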

The nature of assay [9]: ATG_TA_CIS: Attagene CIS-FACTORIAL HepG2 Assay for human TA Basal Promoter (AID 2282964). The following applies: HepG2 Attagene CIS-factorial TA basal promoter reporter; actives raise or lower the signal. The method, boiled down: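 Steps: transfect HepG2 with MRTUs; dose 24 h; isolate RNA, DNase-treat, reverse-transcribe; PCR and FAM-label reporter cDNA; digest with HpaI 2h at 37 C; run capillary electrophoresis. Activity fitted both directions against DMSO.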

Assay [10] is described as follows: ATG_TAL_CIS: Attagene CIS-FACTORIAL HepG2 Assay for human TAL Basal Promoter (AID 2282966).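 Also: background control endpoint measuring basal TAL promoter reporter mRNA not a specific factor.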 The conditions noted are these: HepG2 Attagene cis-factorial TAL promoter reporter; actives raise or lower the signal. The method, boiled down:
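HepG2 cells were transiently transfected with promoter-driven multiplexed reporter units and dosed for 24 h. Reporter mRNA was measured by RT-PCR with capillary electrophoresis fluorescence; bidirectional fits used DMSO as baseline, serving as a background control.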

Assay [11] can be described thus: ATG_TGFb_CIS: Attagene CIS-FACTORIAL HepG2 Assay for human Transforming Growth Factor (TGF) (AID 2282967). The following applies: HepG2 Attagene CIS TGFb reporter, mRNA transcription; actives raise or lower the signal. The method, boiled down: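 Cells were dosed for 24 hours, after which total RNA was reverse-transcribed and reporter sequences amplified, labeled and sized by capillary electrophoresis. Activity was fitted in both directions against DMSO.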

Assay [12] in a line: ATG_VDRE_CIS: Attagene CIS-FACTORIAL HepG2 Assay for human Vitamin D Receptor Element (VDRE) (AID 2282968). The following applies: HepG2 VDRE cis-reporter transcription, actives raise or lower the signal. The method, boiled down: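 Reporter mRNA induction, quantified by capillary electrophoresis of fluorescently labelled RT-PCR products, was read 24 h after dosing HepG2 cells carrying transiently transfected cis-regulated reporter units; gain or loss relative to DMSO.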

In assay [13] the target is Estrogen receptor (Homo sapiens) (UniProt P03372). The assay can be described thus: ATG_ERa_TRANS: Attagene TRANS-FACTORIAL HepG2 Assay for human Estrogen Receptor alpha (ERa) (AID 2282970; active = hit-call score of the fitted dose curve at least 0.9, where 1 is the maximum). The following applies: HepG2 Attagene TRANS ERa GAL4 reporter, mRNA. The method, boiled down: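 HepG2 cells transiently transfected with multiplexed GAL4-UAS reporter units; ERa activity read via exogenous chimeric NR-Gal4 protein. After 24 hour compound exposure, reporter mRNA measured by RT-PCR with 6-FAM labelling and capillary electrophoresis; gain-of-signal fitted relative to DMSO.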
Estrogen receptor (Homo sapiens), sequence (P03372 whole entry, looked up, the tested form may be a part): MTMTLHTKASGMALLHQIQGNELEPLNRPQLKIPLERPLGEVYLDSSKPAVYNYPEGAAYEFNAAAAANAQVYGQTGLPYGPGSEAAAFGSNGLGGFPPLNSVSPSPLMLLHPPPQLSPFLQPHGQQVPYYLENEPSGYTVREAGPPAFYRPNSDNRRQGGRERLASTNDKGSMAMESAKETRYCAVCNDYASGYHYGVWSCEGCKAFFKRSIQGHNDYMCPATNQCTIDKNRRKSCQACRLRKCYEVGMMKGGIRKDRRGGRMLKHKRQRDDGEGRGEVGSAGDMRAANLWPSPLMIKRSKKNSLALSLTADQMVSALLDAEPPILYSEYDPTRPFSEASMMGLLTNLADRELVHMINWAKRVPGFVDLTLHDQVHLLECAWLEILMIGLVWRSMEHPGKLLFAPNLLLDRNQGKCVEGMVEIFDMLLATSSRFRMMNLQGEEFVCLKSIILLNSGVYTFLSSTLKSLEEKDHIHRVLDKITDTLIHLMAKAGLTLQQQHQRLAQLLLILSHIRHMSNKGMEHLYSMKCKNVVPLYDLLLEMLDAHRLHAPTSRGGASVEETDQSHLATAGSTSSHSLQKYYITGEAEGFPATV

Assay [14] concerns the target X-box-binding protein 1 (Homo sapiens) (UniProt P17861). The assay can be described thus: ATG_Xbp1_CIS: Attagene CIS-FACTORIAL HepG2 Assay for human X-box Binding Protein 1 (XBP1) (AID 2282972). The following applies: HepG2 XBP1 cis-element reporter, Attagene multiplex; actives raise or lower the signal. The method, boiled down:
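Fluorescence-labelled cDNA fragments from reporter transcripts, separated by capillary electrophoresis, give the signal. Source: HepG2 cells transfected with promoter-driven reporter units, harvested 24 h post-dose. DMSO served as reference for bidirectional curve fitting.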

Assay [15] is described as follows: ATG_M_19_TRANS: Attagene TRANS-FACTORIAL HepG2 Assay for M19 Transcription Factor (Internal Marker) (AID 2282974; active = hit-call score of the fitted dose curve at least 0.9, where 1 is the maximum). The conditions noted are these: HepG2 Attagene TRANS-FACTORIAL M19 internal marker reporter. The method, boiled down:
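Reporter mRNA induction was measured in transfected HepG2 cells 24 h after dosing. Endpoint fitted upward relative to DMSO and serves as a background control within the multiplexed TRANS panel.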

Assay [16] can be described thus: ATG_GAL4_TRANS: Attagene TRANS-FACTORIAL HepG2 Assay for GAL4 (Internal Marker) (AID 2282976; active = hit-call score of the fitted dose curve at least 0.9, where 1 is the maximum). The following applies: HepG2 Attagene TRANS GAL4 internal marker reporter. The method, boiled down: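 HepG2 cells transiently transfected with multiplexed GAL4-UAS reporter constructs were dosed for 24 h. Reporter mRNA was measured by RT-PCR, 6-FAM primer extension, HpaI digestion and capillary electrophoresis, and gain of signal was fitted relative to DMSO.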

The target of assay [17] is Estrogen-related receptor gamma (Homo sapiens) (UniProt P62508). In words: ATG_ERRg_TRANS: Attagene TRANS-FACTORIAL HepG2 Assay for human Estrogen-Related Receptor gamma (ERRg) (AID 2282977; active = hit-call score of the fitted dose curve at least 0.9, where 1 is the maximum;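 also: hits increase reporter signal over DMSO so potencies reflect activators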). The conditions noted are these: HepG2 Attagene TRANS reporter, ERRg transactivation. The method, boiled down:
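Transfect HepG2 with multiple GAL4-UAS reporter transcription units; dose chemicals 24 h; isolate RNA, reverse-transcribe with oligo(dT), PCR-amplify, label with 6-FAM, digest with HpaI; size fragments by capillary electrophoresis. DMSO serves as negative control.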

Transcription factor Sp1 (Homo sapiens), sequence (P08047 whole entry, looked up): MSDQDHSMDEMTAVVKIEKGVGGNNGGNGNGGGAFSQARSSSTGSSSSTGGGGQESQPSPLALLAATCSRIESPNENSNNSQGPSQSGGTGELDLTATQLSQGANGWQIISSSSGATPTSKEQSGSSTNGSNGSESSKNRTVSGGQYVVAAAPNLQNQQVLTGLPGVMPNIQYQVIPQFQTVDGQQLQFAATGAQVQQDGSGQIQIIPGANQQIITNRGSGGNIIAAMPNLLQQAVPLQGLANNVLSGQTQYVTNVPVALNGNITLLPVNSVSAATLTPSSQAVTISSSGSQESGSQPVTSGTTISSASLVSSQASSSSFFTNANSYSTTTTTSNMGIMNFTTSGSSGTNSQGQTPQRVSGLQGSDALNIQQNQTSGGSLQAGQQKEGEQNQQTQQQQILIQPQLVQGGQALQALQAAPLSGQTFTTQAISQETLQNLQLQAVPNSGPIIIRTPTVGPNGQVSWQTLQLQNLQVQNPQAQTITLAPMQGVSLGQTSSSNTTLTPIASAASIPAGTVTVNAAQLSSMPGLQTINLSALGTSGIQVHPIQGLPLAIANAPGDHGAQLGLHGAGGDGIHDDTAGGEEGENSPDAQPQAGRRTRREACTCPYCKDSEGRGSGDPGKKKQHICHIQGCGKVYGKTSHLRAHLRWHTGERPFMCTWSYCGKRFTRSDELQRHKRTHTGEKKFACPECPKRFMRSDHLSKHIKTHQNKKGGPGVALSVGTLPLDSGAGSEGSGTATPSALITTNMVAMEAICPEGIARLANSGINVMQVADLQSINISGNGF
X-box-binding protein 1 (Homo sapiens), sequence (P17861 whole entry, looked up, the tested form may be a part): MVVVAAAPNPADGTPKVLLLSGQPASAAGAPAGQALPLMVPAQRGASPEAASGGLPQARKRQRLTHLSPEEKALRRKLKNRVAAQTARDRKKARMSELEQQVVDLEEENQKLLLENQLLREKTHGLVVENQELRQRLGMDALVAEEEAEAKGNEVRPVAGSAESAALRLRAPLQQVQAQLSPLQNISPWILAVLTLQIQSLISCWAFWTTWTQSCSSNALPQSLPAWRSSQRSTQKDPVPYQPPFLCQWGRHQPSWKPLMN
Signal transducer and activator of transcription 3 (Homo sapiens), sequence (P40763 whole entry, looked up): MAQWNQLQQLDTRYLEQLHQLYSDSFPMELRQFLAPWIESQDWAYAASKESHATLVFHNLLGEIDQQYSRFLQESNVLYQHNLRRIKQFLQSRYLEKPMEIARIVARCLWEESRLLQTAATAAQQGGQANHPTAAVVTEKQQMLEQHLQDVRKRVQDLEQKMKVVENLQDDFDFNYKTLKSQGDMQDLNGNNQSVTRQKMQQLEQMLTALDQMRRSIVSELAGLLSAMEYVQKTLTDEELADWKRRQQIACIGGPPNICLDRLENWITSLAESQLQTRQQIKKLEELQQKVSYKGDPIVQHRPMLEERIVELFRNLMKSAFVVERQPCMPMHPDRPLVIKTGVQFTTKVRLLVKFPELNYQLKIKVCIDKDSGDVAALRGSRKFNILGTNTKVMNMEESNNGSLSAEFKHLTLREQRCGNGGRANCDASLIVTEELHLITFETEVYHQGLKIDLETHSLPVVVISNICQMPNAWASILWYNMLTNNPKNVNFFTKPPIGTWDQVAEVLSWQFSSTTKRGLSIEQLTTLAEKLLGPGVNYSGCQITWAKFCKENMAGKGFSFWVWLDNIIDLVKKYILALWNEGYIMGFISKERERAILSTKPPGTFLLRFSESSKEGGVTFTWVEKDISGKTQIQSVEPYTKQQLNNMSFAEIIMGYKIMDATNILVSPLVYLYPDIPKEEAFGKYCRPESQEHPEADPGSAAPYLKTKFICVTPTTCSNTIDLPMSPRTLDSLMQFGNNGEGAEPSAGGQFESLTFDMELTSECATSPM
Estrogen-related receptor gamma (Homo sapiens), sequence (P62508 whole entry, looked up, the tested form may be a part): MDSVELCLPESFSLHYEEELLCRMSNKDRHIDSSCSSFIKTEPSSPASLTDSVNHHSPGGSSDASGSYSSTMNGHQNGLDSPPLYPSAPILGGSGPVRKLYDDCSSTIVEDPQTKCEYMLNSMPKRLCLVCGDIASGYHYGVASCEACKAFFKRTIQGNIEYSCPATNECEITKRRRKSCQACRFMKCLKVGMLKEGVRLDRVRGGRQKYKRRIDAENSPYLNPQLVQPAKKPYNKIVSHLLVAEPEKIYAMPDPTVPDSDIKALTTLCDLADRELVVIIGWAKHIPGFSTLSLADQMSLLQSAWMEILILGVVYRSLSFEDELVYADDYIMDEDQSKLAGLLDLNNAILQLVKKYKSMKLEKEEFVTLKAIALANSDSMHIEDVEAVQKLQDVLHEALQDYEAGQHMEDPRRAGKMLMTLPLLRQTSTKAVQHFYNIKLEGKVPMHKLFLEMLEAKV

Turning to `CCCC(=O)OCCC(C)C`, the outcome in [1], in assay [2], in assay [3], in [4], in assay [5] and in [6] was inactive. The outcome in [7], in assay [8], in assay [9], in assay [10], in assay [11] and in [12] was inactive. In addition, the compound was classed as inactive in assay [13] and in assay [14].
Usually AC50 stands for the midpoint of the concentration-response curve, whichever way the signal moves. On to `O=C(O)c1ccccc1-n1cc(C(=O)O)c(=O)c2cc(Nc3c(F)cc(F)cc3Cl)c(Cl)cc21`, for which the compound was called inactive in [1], in assay [3], in [4], in assay [5], in assay [6] and in assay [7]. Moreover, the compound was classed as inactive in assay [8], in assay [9], in assay [10], in [11], in assay [12] and in assay [13]. Moreover, in assay [14], the compound was classed as inactive. For the same compound, the AC50 in assay [2] was 62.3 µM (active).
For `COc1cccc([C@H](O)C2CCN(CCc3ccc(F)cc3)CC2)c1OC`, the compound was called inactive in assay [1], in [3], in [4], in assay [5], in assay [6] and in assay [7]. Also, the compound was called inactive in assay [8], in assay [9], in [10], in assay [11], in assay [12] and in [13]. Besides, the call in [14], in assay [15] and in assay [16] was inactive. The AC50 in [2] is 25.8 µM (active).
Consider `CC(C)(C)c1cc(/C=C2\SC(N)=NC2=O)cc(C(C)(C)C)c1O`, for which the AC50 in assay [1] was 14.5 µM (active); in assay [2] it was 1.2 µM (active); in assay [7], 18.2 µM (active); in [12], 4.48 µM (active); in [14], 20.8 µM (active). The outcome in assay [4], in assay [5], in assay [6], in [8], in assay [9] and in assay [10] was inactive. The compound was classed as inactive in [11], in assay [13], in assay [16] and in [17].
